Tested on: Vero E6 infected with SARS-CoV-2
Experiment: inhibition of SARS-CoV-2 cytopathic effect; higher = more antiviral protection, active = above 15
Conditions: 48 h

Measured: inhibition of SARS-CoV-2 cytopathic effect

CCOCCn1c(C2CCN(CCc3ccc(C(C)(C)C(=O)O)cc3)CC2)nc2ccccc21 [bilastine]
inactive: 1 nM -1.57% | 8.33 nM -0.88% | 100 nM -1.39% | 833.33 nM -1.14% | 10000 nM -0.38%

c1ccc(-c2nn3c(c2-c2ccnc4cc(OCCN5CCOCC5)ccc24)CCC3)nc1
inactive: 1 nM -0.68% | 8.33 nM 0.41% | 100 nM 1.87% | 833.33 nM -0.96% | 10000 nM 0.94%

Cc1cc(S(=O)(=O)O)c2c(C)ccc(C(C)C)cc1-2 [sodium-gualenate]
inactive: 1 nM -10.1% | 8.33 nM -5.96% | 100 nM -9.82% | 833.33 nM -7.07% | 10000 nM -0.7%

O=C(O)Cc1cccnc1C(=O)O [homoquinolinic-acid]
inactive: 1 nM 3.71% | 8.33 nM -1.17% | 100 nM -11.5% | 833.33 nM 1.81% | 10000 nM 1.14%

CCN(c1cc(-c2ccc(CN3CCOCC3)cc2)cc(C(=O)NCc2c(C)cc(C)[nH]c2=O)c1C)C1CCOCC1 [tazemetostat]
inactive: 1 nM 2.86% | 8.33 nM 0.49% | 100 nM 3.47% | 833.33 nM 0.53% | 10000 nM -0.93%

c1ccc(CNc2ncnc3[nH]cnc23)cc1 [6-benzylaminopurine]
inactive: 1 nM 0.87% | 8.33 nM 0.37% | 100 nM -1.53% | 833.33 nM -1.37% | 10000 nM -1.09%

COc1ccc(CCO[C@@H]2CCCC[C@H]2N2CC[C@@H](O)C2)cc1OC [vernakalant]
inactive: 1 nM -0.46% | 8.33 nM 0.39% | 100 nM -0.75% | 833.33 nM 1.67% | 10000 nM -1.63%

O=C(O)c1cc(C(=O)O)c(C(=O)N(Cc2cccc(Oc3ccccc3)c2)[C@H]2CCCc3ccccc32)cc1C(=O)O
inactive: 1 nM 0.03% | 8.33 nM -0.1% | 100 nM -1.42% | 833.33 nM -0.62% | 10000 nM 0.42%

C[C@H](NC(=O)c1sccc1OCc1ccc(Cl)cc1)c1ccccc1
inactive: 1 nM -2.57% | 8.33 nM -2.87% | 100 nM -1.08% | 833.33 nM -1.14% | 10000 nM -0.53%

O=C(O)c1ccc(NC(=O)[C@H](Cc2ccc(O)cc2)NC(=O)c2ccccc2)cc1 [bentiromide]
inactive: 1 nM -1.4% | 8.33 nM 0.94% | 100 nM -1.51% | 833.33 nM -0.68% | 10000 nM 0.39%

O=C(O)COc1ccc(OCCNC[C@H](O)COc2ccccc2)cc1
inactive: 1 nM -0.61% | 8.33 nM -0.47% | 100 nM -1.08% | 833.33 nM 0.26% | 10000 nM 1.07%

COc1ccc(C(CN(C)C)C2(O)CCCCC2)cc1 (stereo not given) [venlafaxine]
inactive: 1 nM 0.56% | 8.33 nM 0.96% | 100 nM 1.86% | 833.33 nM -0.35% | 10000 nM -0.29%

CC(C)OC(=O)N1CCC(Oc2ncnc3c2cnn3-c2ccc(S(C)(=O)=O)cc2F)CC1
inactive: 1 nM -4.65% | 8.33 nM -1.23% | 100 nM 2.78% | 833.33 nM -0.97% | 10000 nM -1.25%

CCCCC(=O)O[C@H]1CC[C@H]2[C@@H]3CCc4cc(O)ccc4[C@H]3CC[C@]12C
inactive: 1 nM -0.93% | 8.33 nM 0.74% | 100 nM -1.48% | 833.33 nM -1.92% | 10000 nM -0.83%

O=C(Nc1cnccc1Cl)N1CCN(Cc2ccc3c(c2)OC(F)(F)O3)CC1
inactive: 1 nM 1.58% | 8.33 nM -1.35% | 100 nM 1.93% | 833.33 nM 0.76% | 10000 nM 0.7%

CCCCCCCCCCCCCCOC(=O)c1cccnc1 [myristyl-nicotinate]
inactive: 1 nM 0.94% | 8.33 nM 2.86% | 100 nM 0.68% | 833.33 nM 1.76% | 10000 nM 1.2%

CCn1c(=O)[nH]c2ccccc21
inactive: 1 nM -3.62% | 8.33 nM -3.46% | 100 nM -3.83% | 833.33 nM -3.63% | 10000 nM -3.51%

Clc1ccc(C(OCCN2CCCCC2)c2ccccc2)cc1 (stereo not given) [cloperastine]
inactive: 1 nM -0.8% | 8.33 nM -0.73% | 100 nM 0.64% | 833.33 nM -3.95% | 10000 nM -8.21%

O=C1c2c(O)ccc(O)c2C(=O)c2c(NCCNCCO)ccc(NCCNCCO)c21 [mitoxantrone]
inactive: 1 nM 0.83% | 8.33 nM 0.03% | 100 nM -2.74% | 833.33 nM -4.43% | 10000 nM -11.1%

CC[n+]1c(-c2ccccc2)c2cc(N)ccc2c2ccc(N)cc21 [homidium]
inactive: 1 nM 4.78% | 8.33 nM 6.71% | 100 nM 5.98% | 833.33 nM 0.35% | 10000 nM 6.13%

C[C@]12CC[C@H]3[C@@H](CC[C@@]45O[C@@H]4C(O)=C(C#N)C[C@]35C)[C@@H]1CC[C@@H]2O [trilostane]
inactive: 1 nM 1.21% | 8.33 nM -0.28% | 100 nM -1.2% | 833.33 nM 0.24% | 10000 nM 2.15%

CN(C)CCCNC(=O)c1ccc(-c2cc(O)c3ncccc3c2)cc1
inactive: 1 nM -1.74% | 8.33 nM -0.41% | 100 nM 1.01% | 833.33 nM -0.72% | 10000 nM 6.05%

CSc1cc2c(cc1C(F)(F)F)N(C(=O)Nc1cccnc1)CC2
inactive: 1 nM -0.31% | 8.33 nM -3.61% | 100 nM 1.56% | 833.33 nM 1.75% | 10000 nM 0.95%

CCCCCCCCCCCCCCCC(=O)OC(C)C [isopropyl-palmitate]
inactive: 1 nM -1.17% | 8.33 nM -0.59% | 100 nM 0.66% | 833.33 nM 1.48% | 10000 nM -2.42%

NCC(O)(CS(=O)(=O)O)c1ccc(Cl)cc1 (stereo not given) [2-hydroxysaclofen]
inactive: 1 nM 0.19% | 8.33 nM 1.62% | 100 nM -0.08% | 833.33 nM 3.7% | 10000 nM 0.53%

O=C(Nc1cc(C(F)(F)F)cc(C(F)(F)F)c1)c1cc(Cl)ccc1O [IKK-2-inhibitor-V]
inactive: 1 nM -4.92% | 8.33 nM -2.65% | 100 nM 1.55% | 833.33 nM 10.7% | 10000 nM 4.63%

CCCCN1CCC(CNC(=O)c2c3n(c4ccccc24)CCCO3)CC1 [piboserod]
inactive: 1 nM -0.67% | 8.33 nM 1.75% | 100 nM 0.6% | 833.33 nM -0.97% | 10000 nM 1.25%

O=C(/C=C/C=C/c1ccc2c(c1)OCO2)N1CCCCC1 [piperine]
inactive: 1 nM -1.58% | 8.33 nM -1.88% | 100 nM -3.68% | 833.33 nM -2.45% | 10000 nM 5.15%

O=[N+]([O-])c1cncn1CCN1CCOCC1 [nimorazole]
inactive: 1 nM -1.41% | 8.33 nM -0.32% | 100 nM 0.99% | 833.33 nM 0.22% | 10000 nM -0.02%

COc1cccc([C@H](O)C2CCN(CCc3ccc(F)cc3)CC2)c1OC [volinanserin]
inactive: 1 nM -1.28% | 8.33 nM -0.6% | 100 nM -3.32% | 833.33 nM -1.38% | 10000 nM -2.28%

CC(C)(C(=O)O)c1ccc(C(=O)CCCN2CCC(OC(c3ccccc3)c3ccccc3)CC2)cc1 [carebastine]
inactive: 1 nM -2.83% | 8.33 nM -1.16% | 100 nM -0.91% | 833.33 nM -2.56% | 10000 nM -0.56%

Cc1nc2cnc3ccc(C#Cc4cccnc4)cc3c2n1-c1ccc(C(C)(C)C#N)cc1
inactive: 1 nM -1.65% | 8.33 nM 8.23% | 100 nM -1.48% | 833.33 nM -1.07% | 10000 nM -1.26%

CCCN1CCN(c2ccc(C(=O)NC3(C(=O)NCC#N)CCCCC3)cc2)CC1 [balicatib]
inactive: 1 nM 3.8% | 8.33 nM 0.96% | 100 nM -1.9% | 833.33 nM 0.29% | 10000 nM 10.8%

C[C@@H]1COC(Nc2ccc3ncnc(Nc4ccc(OCc5nccs5)c(Cl)c4)c3c2)=N1
inactive: 1 nM 2.68% | 8.33 nM 1.86% | 100 nM -0.65% | 833.33 nM -3.55% | 10000 nM -4.19%

CCCSc1nc(N[C@@H]2C[C@H]2c2ccc(F)c(F)c2)c2nnn([C@@H]3C[C@H](OCCO)[C@@H](O)[C@H]3O)c2n1 [ticagrelor]
inactive: 1 nM -0.64% | 8.33 nM 1.24% | 100 nM -0.46% | 833.33 nM 0.82% | 10000 nM 1.32%

CC(C)N1CCN(c2ccc(OCC3COC(Cn4cncn4)(c4ccc(Cl)cc4Cl)O3)cc2)CC1 (stereo not given) [terconazole]
inactive: 1 nM 1.55% | 8.33 nM 0.07% | 100 nM 4.2% | 833.33 nM -1.24% | 10000 nM 11.5%

CNC[C@H](O)c1ccc(O)c(O)c1 [epinephrine]
inactive: 1 nM 3.04% | 8.33 nM 3.04% | 100 nM -1.01% | 833.33 nM 0.24% | 10000 nM -0.94%

O=C1C2C=Nc3ccccc3C2=NN1c1ccc(Cl)cc1 (stereo not given)
inactive: 1 nM 0.17% | 8.33 nM -0.02% | 100 nM 1.99% | 833.33 nM 3.3% | 10000 nM -0.09%

COc1cc2nccc(Oc3ccc(NC(=O)NC4CC4)c(Cl)c3)c2cc1C(N)=O [lenvatinib]
inactive: 1 nM -1.78% | 8.33 nM -0.25% | 100 nM -0.32% | 833.33 nM -0.03% | 10000 nM 8.44%

Cc1cc(Nc2cc(CN3CCOCC3)c3nc(C)c(Cc4ccc(Cl)cc4F)n3n2)n[nH]1
inactive: 1 nM -0.17% | 8.33 nM 1% | 100 nM -1.28% | 833.33 nM -6.68% | 10000 nM -11.6%
